Test results taken from PubChem BioAssay AID1778 (Sanford-Burnham Center for Chemical Genomics, 2009).
Hit rate of the full screen: of about 290,000 compounds, about 260 (0.09%) were called active. Only a selection was taken, and actives are over-represented in it overall. Entries with a potency or affinity are not part of this list. Values without a mark were called inactive. No stated cut-off is given here; in the data, active means inhibition above about 50%; inactive means the rest.

Target: Kappa-type opioid receptor (Homo sapiens) (UniProt P41145)
Sequence (P41145 whole entry, looked up): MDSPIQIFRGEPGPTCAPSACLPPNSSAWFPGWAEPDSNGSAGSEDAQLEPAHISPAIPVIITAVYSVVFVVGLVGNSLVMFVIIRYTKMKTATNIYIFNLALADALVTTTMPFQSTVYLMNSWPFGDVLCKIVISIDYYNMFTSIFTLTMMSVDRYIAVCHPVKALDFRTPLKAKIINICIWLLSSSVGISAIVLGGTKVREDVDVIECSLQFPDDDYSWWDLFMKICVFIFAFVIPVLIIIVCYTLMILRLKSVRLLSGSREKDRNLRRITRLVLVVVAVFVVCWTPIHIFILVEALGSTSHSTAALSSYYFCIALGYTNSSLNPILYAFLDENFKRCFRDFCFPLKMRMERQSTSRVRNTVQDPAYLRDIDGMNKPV
Test: KOR antagonists, beta-arrestin recruitment, cell-based, luminescence, uHTS (AID 1778)
Settings: antagonist mode, hits give high values; at 10 µM unless noted

Question: Which inhibition does the source give for CCOC(=O)c1cnn(-c2nc(C)nc3sc4c(c23)CCC4)c1N here?
Answer: The inhibition was -9.9%.

Question: COc1ccccc1NC(=O)CN1CC(=O)Nc2ccccc21 was tested. Which inhibition did it give?
Answer: The inhibition was 0%.

Question: Which inhibition does the source give for COc1ccccc1N=Nc1ccc(O)c2ncccc12 here?
Answer: The inhibition was -19.2%.

Question: How did the inhibition turn out when CCOc1ccccc1C(=O)NC1CC2CCCC(C1)N2Cc1ccccc1 (stereo not drawn) was run?
Answer: The inhibition was 5.8%.

Question: Which inhibition does the source give for COc1ccc2nc(N3C(=O)CNC3=S)sc2c1 here?
Answer: The inhibition was 59.9%.

Question: Which inhibition does the source give for COc1ccc(-c2nnc(NC(=O)c3ccc4c(c3)OCCO4)o2)cc1 here?
Answer: Its inhibition is 29.6%.

Question: Which inhibition does the source give for COc1cccc(NC(=O)CSc2ccc3nnc(-c4ccccn4)n3n2)c1 here?
Answer: The inhibition was 3%.

Question: How did the inhibition turn out when COc1cc(/C=C2/N=C(C3CCCCC3)OC2=O)cc(OC)c1OC was run?
Answer: Its inhibition is -1.6%.

Question: CC(=O)OC[C@H]1O[C@@H](O/N=C/[C@@H](C)[C@H](OCc2ccccc2)C(C)C)[C@H](OC(C)=O)[C@@H](OC(C)=O)[C@@H]1OC(C)=O was tested. Which inhibition did it give?
Answer: The inhibition was -20.6%.

Question: Which inhibition does the source give for Cc1ccc(C)c(N=Nc2ccc(O)c3ncccc23)c1 here?
Answer: The inhibition was 60.4% (active).

Question: For CCCCN(C)CC(O)Cn1cc(/C=C/C(=O)c2cccs2)c2ccccc21 (stereo not drawn), which inhibition is on record?
Answer: The inhibition was 19.9%.

Question: How did the inhibition turn out when CC(C)CCn1nnnc1CN1CCN(c2ccc(F)cc2)CC1 was run?
Answer: Its inhibition is -16.4% [at 20 µM].

Question: With COC(=O)c1ccc(N/N=C/c2cc([N+](=O)[O-])cc(OC)c2O)cc1 as the molecule, how does the inhibition read?
Answer: Its inhibition is -4.6%.

Question: How did the inhibition turn out when Oc1csc(Cc2nc(-c3ccc(Br)cc3)cs2)n1 was run?
Answer: Its inhibition is 8.7%.

Question: Which inhibition does the source give for O=C(COc1ccc2c(C(F)(F)F)cc(=O)oc2c1)NCc1cccs1 here?
Answer: Its inhibition is -40.4%.

Question: Oc1[nH]c2ccccc2c1N=NC(=S)N1CCOCC1 was tested. Which inhibition did it give?
Answer: Its inhibition is 63.2% (active).

Question: Which inhibition does the source give for O=C(N/N=C/c1ccccn1)c1ccccc1 here?
Answer: Its inhibition is 30.7%.

Question: For Oc1c(Cl)cc(CN2CCCCC2)c2cccnc12, which inhibition is on record?
Answer: Its inhibition is -1.6%.

Question: For O=[N+]([O-])c1ccc(Sc2cccc[n+]2[O-])c2nonc12, which inhibition is on record?
Answer: The inhibition was 93% (active).

Question: How did the inhibition turn out when CN(CC(=O)Nc1ccc(F)c(F)c1F)C(=O)c1ccc(=O)[nH]c1 was run?
Answer: The inhibition was 31.4%.

Question: How did the inhibition turn out when COc1ccc(N2CCN(C(C)C(=O)N3CC(C)OC(C)C3)CC2)cc1 (stereo not drawn) was run?
Answer: The inhibition was -2.4%.

Question: With Oc1c(I)cc(I)c2cccnc12 as the molecule, how does the inhibition read?
Answer: The inhibition was -35.5%.

Question: With Nc1n[nH]c2cc(=O)n(-c3ccc(Cl)cc3)nc12 as the molecule, how does the inhibition read?
Answer: Its inhibition is -68.5% [at 20 µM].

Question: With Cc1cc(C)nc(Nc2nc3ccccc3o2)n1 as the molecule, how does the inhibition read?
Answer: Its inhibition is 17.6%.

Question: Cc1ccc(-c2ccc(C(=O)O)c(C)n2)cc1 was tested. Which inhibition did it give?
Answer: The inhibition was 21%.

Question: For Cc1cccc(C)c1NC(=O)C(c1cccs1)N(Cc1ccco1)C(=O)Cn1nnc2ccccc21 (stereo not drawn), which inhibition is on record?
Answer: The inhibition was 53.4% (active).

Question: NS(=O)(=O)c1ccc(NC(=O)Nc2ccc(S(N)(=O)=O)cc2)cc1 was tested. Which inhibition did it give?
Answer: The inhibition was 27.6%.

Question: How did the inhibition turn out when Cc1[nH]n(-c2ccccc2)c(=O)c1/C=N/N1C(=O)c2ccc3c4c(ccc(c24)C1=O)CC3 was run?
Answer: Its inhibition is -2.7%.

Question: Which inhibition does the source give for CC1=C/C(=N\NC(=S)NCCc2ccccc2)CC(C)(C)C1 here?
Answer: The inhibition was -16.1%.

Question: How did the inhibition turn out when Cc1[nH][nH]c(=O)c1C(c1c(C)[nH][nH]c1=O)c1cn(Cc2ccc(Cl)c(Cl)c2)c2ccccc12 was run?
Answer: The inhibition was -8.7%.

Question: With Cc1nc(CSc2ccc(Cl)cc2)cs1 as the molecule, how does the inhibition read?
Answer: Its inhibition is 1.3%.

Question: Which inhibition does the source give for C/C(=N\S(=O)(=O)c1ccc(C)cc1)NC(=S)Nc1ccc(C)cc1 here?
Answer: Its inhibition is -12%.

Question: With Oc1c(C(c2ccccc2Cl)N2CCCC2)ccc2cccnc12 (stereo not drawn) as the molecule, how does the inhibition read?
Answer: The inhibition was 57.9% (active).

Question: Which inhibition does the source give for CCCSc1cc(NCCOC(C)=O)c([N+](=O)[O-])c2nonc12 here?
Answer: The inhibition was -12.8%.

Question: With O=C(CSc1nnc(NC(=O)c2ccc(F)cc2)s1)NCc1ccco1 as the molecule, how does the inhibition read?
Answer: Its inhibition is 22.3%.

Question: How did the inhibition turn out when COC(=O)c1[nH]c2ccc(C)cc2c1NC(=O)CN1CCN(c2ccc(F)cc2)CC1 was run?
Answer: Its inhibition is -0.7%.

Question: O=C(O)CNc1nc(-c2ccccc2)c2cc([N+](=O)[O-])ccc2n1 was tested. Which inhibition did it give?
Answer: Its inhibition is 4.1%.

Question: Which inhibition does the source give for COc1ccc(-n2nc3c(N)n[nH]c3cc2=O)cc1 here?
Answer: Its inhibition is -30.3% [at 20 µM].

Question: O=C(Nc1cccc2c1CCCC2)c1cc([N+](=O)[O-])cc([N+](=O)[O-])c1 was tested. Which inhibition did it give?
Answer: The inhibition was -11.2%.

Question: With CNC(=O)COC(=O)c1ccccc1C(=O)c1ccc(Cl)c([N+](=O)[O-])c1 as the molecule, how does the inhibition read?
Answer: The inhibition was -7.4%.

Question: For Cc1ccc(C)c(S(=O)(=O)N2CCC3(CC2)OCCO3)c1, which inhibition is on record?
Answer: Its inhibition is 11.1%.

Question: How did the inhibition turn out when S=c1sc2c(N3CCOCC3)ncnc2n1-c1ccccc1 was run?
Answer: Its inhibition is -30.9%.

Question: With N#C/C(=C\c1ccco1)C(=O)NCc1ccccc1 as the molecule, how does the inhibition read?
Answer: The inhibition was 7.2%.

Question: With CCCN1C(=O)/C(=C\C=C2/Sc3ccccc3N2CCO)SC1=S as the molecule, how does the inhibition read?
Answer: The inhibition was 17.8%.

Question: For O=S(=O)(c1cccc2cccnc12)N1CCCCC1, which inhibition is on record?
Answer: The inhibition was 2.6%.

Question: NS(=O)(=O)c1ccc(CCNC(=O)CSc2nc3ccsc3c(=O)n2CC2CCC(C(=O)O)CC2)cc1 (stereo not drawn) was tested. Which inhibition did it give?
Answer: Its inhibition is -14.6%.

Question: How did the inhibition turn out when O=C1CC[C@@H](CN(Cc2ccccn2)Cc2nc(-c3ccc(C(F)(F)F)cc3)no2)N1 was run?
Answer: The inhibition was 3.4% [at 20 µM].

Question: With Cc1ccc(C(=O)Nc2nnc(-c3ccco3)o2)cc1 as the molecule, how does the inhibition read?
Answer: The inhibition was 14.7%.

Question: Which inhibition does the source give for O=C(OCC(=O)c1ccc(Cl)s1)c1ccccn1 here?
Answer: Its inhibition is 34%.

Question: Which inhibition does the source give for COc1ccc(C(=O)CSc2ncn[nH]2)cc1OC here?
Answer: Its inhibition is 16.2%.

Question: With Cc1[nH]oc(=O)c1N=Nc1ccccc1 as the molecule, how does the inhibition read?
Answer: Its inhibition is -11%.

Question: Cc1ccc(N(C(=O)CNC(=O)c2ccco2)C(C(=O)NCC2CCCO2)c2ccccc2)cc1 (stereo not drawn) was tested. Which inhibition did it give?
Answer: The inhibition was -12.5%.

Question: C/C(=N\NC(=O)COc1ccccc1-c1ccccc1)c1ccccn1 was tested. Which inhibition did it give?
Answer: Its inhibition is 99% (active).

Question: Which inhibition does the source give for Cc1ccc(NC2=C(Cl)C(=O)c3ccccc3C2=O)cc1 here?
Answer: The inhibition was 37.4%.

Question: With CCOc1ccc2noc3c2c1C(=O)c1ccccc1-3 as the molecule, how does the inhibition read?
Answer: Its inhibition is 7.4%.

Question: O=C(NCc1ccco1)C(c1cccs1)N(Cc1ccccc1)C(=O)Cn1nnc2ccccc21 (stereo not drawn) was tested. Which inhibition did it give?
Answer: Its inhibition is 9.5%.

Question: How did the inhibition turn out when O=C(CC1C(=O)NCCN1Cc1cccc(Oc2ccccc2)c1)NCCCn1cccn1 (stereo not drawn) was run?
Answer: Its inhibition is -2.5%.

Question: Which inhibition does the source give for N=C1SC(c2ccccc2)C(=O)N1c1ncc(Cc2ccccc2)s1 (stereo not drawn) here?
Answer: Its inhibition is 1.3%.

Question: With O=[N+]([O-])c1ccccc1S(=O)(=O)Nc1ncccn1 as the molecule, how does the inhibition read?
Answer: The inhibition was -24.4%.

Question: Which inhibition does the source give for CC(C(=O)O/N=C(\N)c1ccccn1)c1ccc([N+](=O)[O-])cc1 (stereo not drawn) here?
Answer: The inhibition was -1.4%.

Question: With O=C(c1ccccn1)N1CCN(c2cccc(C(F)(F)F)c2)CC1 as the molecule, how does the inhibition read?
Answer: Its inhibition is -1.3%.

Question: CCn1c(SCC(=O)Nc2nc3c(s2)CCCC3)nc2c1c(=O)n(C)c(=O)n2C was tested. Which inhibition did it give?
Answer: Its inhibition is -6.8%.

Question: Which inhibition does the source give for CSc1ccc(NC(=O)N2CC=C(n3c(=O)[nH]c4ccccc43)CC2)cc1 here?
Answer: Its inhibition is 90.6% (active).

Question: Which inhibition does the source give for O=C(/C=C/c1ccc([N+](=O)[O-])cc1)Oc1ccc(/C=N/NC(=O)c2ccncc2)cc1 here?
Answer: Its inhibition is -27.5%.

Question: Which inhibition does the source give for COc1cc(-c2nc3ccccn3c2/N=C/c2cccc(F)c2)ccc1O here?
Answer: The inhibition was -3.3%.

Question: Which inhibition does the source give for Cc1ccc(CNC(=O)C2CCCN(c3nc4ccccc4o3)C2)cc1 (stereo not drawn) here?
Answer: Its inhibition is -1.2%.

Question: How did the inhibition turn out when Cc1ccc2oc(Nc3nc(C)c(C)c(C)n3)nc2c1 was run?
Answer: The inhibition was 6.8%.

Question: Which inhibition does the source give for Cc1cc(C)n2nc(SCC(=O)NC3CCCCC3)nc2n1 here?
Answer: Its inhibition is -29.2%.
